Laboratory results reported in PubChem BioAssay (NCATS).
Inconclusive results are not listed. Calls of active or inactive are those of the source. Unless noted, calls come from the whole dose curve; as a rule, active = well fitted curve in the direction sought with a large enough effect; inconclusive = small, poorly fitted or top-dose-only effect, or another doubt; inactive = no such curve, though single readings can be large; an effect the other way counts as inactive or inconclusive.

Columns and labels:
[1] = target: Glucocorticoid receptor (Homo sapiens) (UniProt P04150); assay: GR-GFP Redistribution (AID 450;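 active = compounds whose dose series gives a full or clear partial fitted curve of increased nuclear translocation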; note: potency is the fitted concentration of half-maximal effect)
Glucocorticoid receptor (Homo sapiens), sequence (P04150 whole entry, looked up, the tested form may be a part): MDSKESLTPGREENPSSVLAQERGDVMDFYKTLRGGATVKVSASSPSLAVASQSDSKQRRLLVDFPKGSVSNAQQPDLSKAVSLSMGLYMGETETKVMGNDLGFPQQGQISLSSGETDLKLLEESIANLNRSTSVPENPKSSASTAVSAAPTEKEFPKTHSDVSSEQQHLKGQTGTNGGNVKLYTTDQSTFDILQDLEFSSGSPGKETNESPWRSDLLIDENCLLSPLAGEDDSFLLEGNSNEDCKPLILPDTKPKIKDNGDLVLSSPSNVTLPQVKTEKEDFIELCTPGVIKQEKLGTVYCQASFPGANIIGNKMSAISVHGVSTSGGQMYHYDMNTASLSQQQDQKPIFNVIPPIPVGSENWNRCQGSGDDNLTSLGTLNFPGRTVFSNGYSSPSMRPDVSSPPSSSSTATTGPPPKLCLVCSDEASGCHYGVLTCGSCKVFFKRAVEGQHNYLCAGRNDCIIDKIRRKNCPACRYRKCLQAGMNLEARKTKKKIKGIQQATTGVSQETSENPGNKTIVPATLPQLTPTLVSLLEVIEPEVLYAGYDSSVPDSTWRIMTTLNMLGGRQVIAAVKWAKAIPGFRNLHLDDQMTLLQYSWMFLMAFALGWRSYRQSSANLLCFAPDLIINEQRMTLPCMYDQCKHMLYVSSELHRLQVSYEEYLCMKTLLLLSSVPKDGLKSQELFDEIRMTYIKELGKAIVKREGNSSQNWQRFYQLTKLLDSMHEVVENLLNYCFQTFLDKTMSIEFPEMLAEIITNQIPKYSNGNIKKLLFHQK

[2] = target: Glucocorticoid receptor (Homo sapiens) (UniProt P04150); assay: GR-EFC Redistribution (AID 451; calls by dose curve; note: potency is the fitted concentration of half-maximal effect); details: CHO-K1 GR-EFC translocation, beta-gal luminescence, 2 h
Procedure, shortened: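 CHO-K1 cells stably expressing nuclear-localized β-gal enzyme acceptor and GR fused C-terminally to the enzyme donor fragment; ligand-driven nuclear translocation restores β-gal by complementation. Compounds titrated up to 46 uM final, 2 h at 37 °C; luminescence read.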

[3] = target: Mitogen-activated protein kinase 10 (Mus musculus) (UniProt Q61831); assay: JNK3 AlphaScreen Assay (AID 530; active = well fitted curve in either direction with a large enough effect, not every such curve was filed as active;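 note: kinase came from lysate of stimulated human HepG2 cells; signal reports phosphorylation of biotinylated GST-cJun 1-79 at Ser73 with 10 µM ATP; % is set by controls: 0 for no effect and ±100 for the full control effect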)
Procedure, shortened: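 Inhibitors reduce antibody binding to phosphorylated biotin-cJun, lowering AlphaScreen luminescence. Lysates from HepG2 cells pre-activated by IL-1beta plus TNF-alpha supplied JNK3; compounds were titrated.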

[4] = target: 3',5'-cyclic-AMP phosphodiesterase 4B (Homo sapiens) (UniProt Q07343); assay: qHTS Assay for Inhibitors of PDE-IV (AID 607; active = well fitted activation curve with a large enough effect in the main read-out, with a control signal flat, not every such curve was filed as active; note: % of control where 0% means no effect)
3',5'-cyclic-AMP phosphodiesterase 4B (Homo sapiens), sequence (Q07343 whole entry, looked up): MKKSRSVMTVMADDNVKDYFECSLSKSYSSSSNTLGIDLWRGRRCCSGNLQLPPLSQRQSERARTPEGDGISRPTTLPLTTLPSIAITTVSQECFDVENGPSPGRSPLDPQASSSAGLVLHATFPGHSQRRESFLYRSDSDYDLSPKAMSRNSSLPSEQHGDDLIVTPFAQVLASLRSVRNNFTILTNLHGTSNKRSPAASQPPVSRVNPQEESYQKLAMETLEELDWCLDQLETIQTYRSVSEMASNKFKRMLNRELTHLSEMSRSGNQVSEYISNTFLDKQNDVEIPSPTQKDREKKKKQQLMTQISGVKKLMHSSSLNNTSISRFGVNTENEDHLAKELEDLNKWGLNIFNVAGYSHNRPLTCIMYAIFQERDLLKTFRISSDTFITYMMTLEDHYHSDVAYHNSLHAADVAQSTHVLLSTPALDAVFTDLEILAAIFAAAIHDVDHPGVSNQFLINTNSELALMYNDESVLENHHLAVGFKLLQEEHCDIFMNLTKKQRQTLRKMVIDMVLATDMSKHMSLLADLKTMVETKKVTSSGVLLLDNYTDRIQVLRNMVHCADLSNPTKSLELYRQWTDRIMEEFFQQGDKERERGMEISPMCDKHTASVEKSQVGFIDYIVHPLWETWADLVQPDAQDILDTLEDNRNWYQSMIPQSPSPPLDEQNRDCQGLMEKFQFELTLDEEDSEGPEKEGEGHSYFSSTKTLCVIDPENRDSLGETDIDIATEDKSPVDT
Procedure, shortened: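 ACTOne HEK293 cells carry a modified cAMP-gated CNG channel and express endogenous PDE4; plated 1000 cells/well, compounds up to 22.9 uM final. Membrane-potential dye fluorescence (ex 535/em 590) was read; parental cells received 10 uM forskolin + 100 uM RO 20-1724.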

[5] = target: Cytochrome P450 3A4 (Homo sapiens) (UniProt P08684); assay: qHTS Assay for Activators of Cytochrome P450 3A4 (AID 885); note: nearly all actives have a fitted effect of over 65% in size
Cytochrome P450 3A4 (Homo sapiens), sequence (P08684 whole entry, looked up): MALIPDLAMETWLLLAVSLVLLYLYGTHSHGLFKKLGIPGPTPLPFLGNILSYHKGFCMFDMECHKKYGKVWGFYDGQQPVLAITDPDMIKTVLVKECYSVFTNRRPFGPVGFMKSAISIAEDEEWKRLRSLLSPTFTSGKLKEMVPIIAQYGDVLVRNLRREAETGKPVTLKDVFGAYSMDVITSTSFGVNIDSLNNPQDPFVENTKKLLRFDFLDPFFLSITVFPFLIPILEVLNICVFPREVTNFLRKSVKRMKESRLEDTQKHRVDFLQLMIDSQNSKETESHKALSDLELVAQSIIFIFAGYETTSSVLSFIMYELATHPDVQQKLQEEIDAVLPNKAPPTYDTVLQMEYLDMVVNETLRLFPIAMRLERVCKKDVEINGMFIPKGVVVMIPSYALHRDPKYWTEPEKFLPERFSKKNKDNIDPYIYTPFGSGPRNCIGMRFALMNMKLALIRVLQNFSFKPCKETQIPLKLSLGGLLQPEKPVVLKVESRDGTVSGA
Procedure, shortened: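 20nM CYP3A4 + 25uM Luciferin-PPXE (=KM), 200mM KPO4; cpd 10 min RT; NADPH regen, 60 min RT; stop w/ detection buffer, 20 min; luminescence. Normalized to 57 uM ketoconazole.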

[6] = target: ATP-dependent 6-phosphofructokinase (Trypanosoma brucei brucei) (UniProt O15648); assay: qHTS Assay to Find Inhibitors of T. brucei phosphofructokinase: hit validation (AID 492961);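 note: luminescence reports ADP formed as PFK phosphorylates fructose-6-phosphate with ATP; % is set by controls: 0 for no effect and ±100 for the full control effect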
ATP-dependent 6-phosphofructokinase (Trypanosoma brucei brucei), sequence (O15648 whole entry, looked up): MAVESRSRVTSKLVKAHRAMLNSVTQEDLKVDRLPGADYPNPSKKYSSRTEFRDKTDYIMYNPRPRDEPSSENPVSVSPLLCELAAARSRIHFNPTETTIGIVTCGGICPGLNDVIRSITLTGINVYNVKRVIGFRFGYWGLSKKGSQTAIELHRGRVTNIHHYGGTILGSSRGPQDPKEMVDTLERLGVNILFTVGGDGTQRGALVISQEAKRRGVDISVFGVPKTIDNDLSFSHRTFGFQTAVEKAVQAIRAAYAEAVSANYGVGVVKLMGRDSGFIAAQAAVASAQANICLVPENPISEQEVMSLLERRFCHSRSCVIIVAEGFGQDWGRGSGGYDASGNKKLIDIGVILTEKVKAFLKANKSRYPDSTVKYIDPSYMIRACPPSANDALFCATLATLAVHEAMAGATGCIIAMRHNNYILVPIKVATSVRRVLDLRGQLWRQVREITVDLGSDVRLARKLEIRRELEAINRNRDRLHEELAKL
Procedure, shortened: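 PFK 1.25 nM, F6P 0.5 mM, ATP 0.1 mM, MgCl2 5 mM, 0.1 M TEA pH 8.0, Tween20 0.01%, BSA 0.1%; 45 min RT. ADP-Glo two-step detection, luminescence. qHTS titration; curve fitting with curve-class categorization.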

[7] = target: Ubiquitin carboxyl-terminal hydrolase 1 (Homo sapiens) (UniProt O94782); assay: Inhibitors of USP1/UAF1: Pilot qHTS (AID 504865);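 note: rhodamine fluorescence freed from ubiquitin-rhodamine substrate followed over time; top concentration of the series differs between compounds; % is set by controls: 0 for no effect and ±100 for the full control effect; nearly all actives have a fitted effect of over 35% in size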
Ubiquitin carboxyl-terminal hydrolase 1 (Homo sapiens), sequence (O94782 whole entry, looked up): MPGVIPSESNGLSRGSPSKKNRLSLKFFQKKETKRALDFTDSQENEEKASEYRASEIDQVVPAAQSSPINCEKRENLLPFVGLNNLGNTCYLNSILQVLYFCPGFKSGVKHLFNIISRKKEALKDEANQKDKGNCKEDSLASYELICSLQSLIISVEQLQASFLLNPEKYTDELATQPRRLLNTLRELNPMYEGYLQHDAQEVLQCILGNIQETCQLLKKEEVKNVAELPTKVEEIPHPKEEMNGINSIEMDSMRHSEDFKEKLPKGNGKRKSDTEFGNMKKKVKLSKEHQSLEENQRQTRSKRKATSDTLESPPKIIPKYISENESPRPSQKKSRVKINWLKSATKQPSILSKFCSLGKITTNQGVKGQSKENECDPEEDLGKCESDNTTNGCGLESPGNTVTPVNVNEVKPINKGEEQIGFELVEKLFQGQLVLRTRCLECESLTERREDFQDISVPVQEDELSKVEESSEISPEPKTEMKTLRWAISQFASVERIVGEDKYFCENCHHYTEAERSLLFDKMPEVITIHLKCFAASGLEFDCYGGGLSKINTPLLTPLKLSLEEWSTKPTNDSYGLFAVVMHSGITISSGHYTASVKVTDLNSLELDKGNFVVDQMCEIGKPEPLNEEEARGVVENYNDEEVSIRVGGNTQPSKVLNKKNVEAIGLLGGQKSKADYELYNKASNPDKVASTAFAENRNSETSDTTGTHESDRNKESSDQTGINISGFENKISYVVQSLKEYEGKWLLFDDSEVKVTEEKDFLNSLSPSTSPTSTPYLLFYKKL
Procedure, shortened: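 USP1/UAF1 complex (1nM) preincubated with compound 15 min at room temperature, then Ub-Rho substrate (150nM final) added. Fluorescence read kinetically at 480/540 nm, 6 reads every 60 seconds. Buffer: 50mM HEPES pH 7.8, 0.5mM EDTA, 0.1 mg/ml BSA, 1mM TCEP, 0.01% Tween-20.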

[8] = target: Luciferin 4-monooxygenase (Photinus pyralis) (UniProt P08659); assay: Biochemical firefly luciferase enzyme assay for NPC (AID 624030);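 note: purified P. pyralis luciferase at 10 nM with luciferin and ATP substrate; 0% = DMSO and -100% = full luciferase inhibition by PTC124 control; nearly all actives have a fitted effect of over 70% in size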
Luciferin 4-monooxygenase (Photinus pyralis), sequence (P08659 whole entry, looked up): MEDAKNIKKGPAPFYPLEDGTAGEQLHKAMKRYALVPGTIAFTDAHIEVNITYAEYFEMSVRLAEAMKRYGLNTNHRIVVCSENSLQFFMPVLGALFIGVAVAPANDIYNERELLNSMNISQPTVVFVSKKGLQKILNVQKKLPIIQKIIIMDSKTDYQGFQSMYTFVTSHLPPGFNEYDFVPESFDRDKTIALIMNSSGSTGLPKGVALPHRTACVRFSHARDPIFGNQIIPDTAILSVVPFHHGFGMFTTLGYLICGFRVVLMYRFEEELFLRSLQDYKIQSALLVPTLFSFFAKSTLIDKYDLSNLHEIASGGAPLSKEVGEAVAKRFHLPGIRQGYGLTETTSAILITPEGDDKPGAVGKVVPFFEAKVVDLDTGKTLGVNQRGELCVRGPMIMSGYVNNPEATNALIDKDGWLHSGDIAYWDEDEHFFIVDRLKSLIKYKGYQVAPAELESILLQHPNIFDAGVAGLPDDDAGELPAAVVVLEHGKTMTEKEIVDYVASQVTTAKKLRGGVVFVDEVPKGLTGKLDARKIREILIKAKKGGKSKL
Procedure, shortened: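 Counter-screen for direct inhibition of the luciferase enzyme by approved-drug library compounds, run at 10 nM enzyme in 50 mM Tris acetate (final). Luminescence was read within 5 min of enzyme-buffer addition and normalized to PTC124 versus DMSO (0%).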

[9] = S16 Schwann cell viability assay (CellTiter-Glo assay) (AID 624031);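 note: cellular ATP luminescence as a viability measure; plate controls were DMSO-treated cells for no effect and cell-free wells for full effect; nearly all actives have a fitted effect of over 70% in size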
Procedure, shortened: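 This viability control uses native rat S16 Schwann cells grown in DMEM plus 10% FBS. After a 24 h compound treatment at 37 °C, CellTiter-Glo luminescence reports ATP content, scaled against DMSO-treated and cell-free wells.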

[10] = S16 Schwann cell PMP22 intronic element beta-lactamase assay (AID 624044; calls by dose curve;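 note: 0% = DMSO and -100% = potassium clavulanate positive control; nearly all actives have a fitted effect of over 15% in size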); details: S16 rat Schwann cells, PMP22 element beta-lactamase FRET, 24 h; ratio activity, negative = inhibition: at 38.3 µM (top of the series)
Procedure, shortened: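 Rat S16 Schwann cells with beta-Lac driven by a PMP22 intronic element, compound-treated 24 h at 37 °C. LiveBLAzer FRET B/G read: 460 nm normalized to potassium clavulanate vs DMSO; 535 nm FRET as viability; concentration-effect curves classified.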

[11] = qHTS profiling for inhibitors of Plasmodium falciparum proliferation (AID 504749);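 note: 0% = DMSO vehicle and full inhibition = artemisinin control; nearly all actives have a fitted effect of over 60% in size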; details: P. falciparum in erythrocytes, SYBR Green DNA, 72 h, at 12.8 µM (top of the series)
Procedure, shortened: (§1)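 Parasite proliferation within erythrocytes, 72 h exposure. Endpoint: SYBR Green I fluorescence after overnight lysis at room temperature. Controls: 0.29 uM artemisinin, DMSO.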

[12] = tested on: 3D7; assay: as above; details: P. falciparum in erythrocytes, SYBR Green DNA, 72 h; series mostly up to 28.7 µM
Procedure, shortened: as §1

[13] = tested on: 7G8; assay: as above; details: P. falciparum in erythrocytes, SYBR Green DNA, 72 h; series mostly up to 28.7 µM
Procedure, shortened: as §1

[14] = tested on: AA1029; assay: as above; details: P. falciparum in erythrocytes, SYBR Green DNA, 72 h; series mostly up to 28.7 µM
Procedure, shortened: as §1

[15] = tested on: AS120; assay: as above; details: P. falciparum in erythrocytes, SYBR Green DNA, 72 h; series mostly up to 28.7 µM
Procedure, shortened: as §1

[16] = tested on: ATS189; assay: as above; details: P. falciparum in erythrocytes, SYBR Green DNA, 72 h; series mostly up to 28.7 µM
Procedure, shortened: as §1

[17] = tested on: ATS95; assay: as above; details: P. falciparum in erythrocytes, SYBR Green DNA, 72 h; series mostly up to 28.7 µM
Procedure, shortened: as §1

[18] = tested on: C2A; assay: as above; details: P. falciparum in erythrocytes, SYBR Green DNA, 72 h; series mostly up to 28.7 µM
Procedure, shortened: as §1

[19] = tested on: CP185; assay: as above; details: P. falciparum in erythrocytes, SYBR Green DNA, 72 h; series mostly up to 28.7 µM
Procedure, shortened: as §1

[20] = tested on: CP191; assay: as above; details: P. falciparum in erythrocytes, SYBR Green DNA, 72 h; series mostly up to 28.7 µM
Procedure, shortened: as §1

[21] = tested on: CP192; assay: as above; details: P. falciparum in erythrocytes, SYBR Green DNA, 72 h; series mostly up to 28.7 µM
Procedure, shortened: as §1

[22] = tested on: CP194; assay: as above; details: P. falciparum in erythrocytes, SYBR Green DNA, 72 h; series mostly up to 28.7 µM
Procedure, shortened: as §1

[23] = tested on: CP201; assay: as above; details: P. falciparum in erythrocytes, SYBR Green DNA, 72 h; series mostly up to 28.7 µM
Procedure, shortened: as §1

[24] = tested on: CP203; assay: as above; details: P. falciparum in erythrocytes, SYBR Green DNA, 72 h; series mostly up to 28.7 µM
Procedure, shortened: as §1

[25] = tested on: CP211; assay: as above; details: P. falciparum in erythrocytes, SYBR Green DNA, 72 h; series mostly up to 28.7 µM
Procedure, shortened: as §1

[26] = tested on: CP217; assay: as above; details: P. falciparum in erythrocytes, SYBR Green DNA, 72 h; series mostly up to 28.7 µM
Procedure, shortened: as §1

[27] = tested on: CP237; assay: as above; details: P. falciparum in erythrocytes, SYBR Green DNA, 72 h; series mostly up to 28.7 µM
Procedure, shortened: as §1

[28] = tested on: CP238; assay: as above; details: P. falciparum in erythrocytes, SYBR Green DNA, 72 h; series mostly up to 28.7 µM
Procedure, shortened: as §1

[29] = tested on: CP247; assay: as above; details: P. falciparum in erythrocytes, SYBR Green DNA, 72 h; series mostly up to 28.7 µM
Procedure, shortened: as §1

[30] = tested on: CP250; assay: as above; details: P. falciparum in erythrocytes, SYBR Green DNA, 72 h; series mostly up to 28.7 µM
Procedure, shortened: as §1

[31] = tested on: CP252; assay: as above; details: P. falciparum in erythrocytes, SYBR Green DNA, 72 h; series mostly up to 28.7 µM
Procedure, shortened: as §1

[32] = tested on: CP256; assay: as above; details: P. falciparum in erythrocytes, SYBR Green DNA, 72 h; series mostly up to 28.7 µM
Procedure, shortened: as §1

[33] = tested on: CP260; assay: as above; details: P. falciparum in erythrocytes, SYBR Green DNA, 72 h; series mostly up to 28.7 µM
Procedure, shortened: as §1

CCCC[C@H]1C(=O)N(c2ccccc2)N(c2ccc(O)cc2)C1=O
inactive: Potency [1] > 20.6 µM | Potency [2] > 20.6 µM | Potency [3] | Potency [4] | Potency [5] | Potency [6] | Potency [7] | Potency [8] | Potency [9] | Potency [10] | activity, negative = inhibition ([11]; parasite line A) -7.31% | activity, negative = inhibition ([11]; parasite line B) 3.99% | Potency [12] | Potency [13] | Potency [14] | Potency [15] | Potency [16] | Potency [17] | Potency [18] | Potency [19] | Potency [20] | Potency [21] | Potency [22] | Potency [23] | Potency [24] | Potency [25] | Potency [26] | Potency [27] | Potency [28] | Potency [29] | Potency [30] | Potency [31] | Potency [32] | Potency [33]
